Entries with a potency or affinity are not part of this list.
What was measured:
[1] = test system: Staphylococcus aureus; conditions: Concentration 32 ug.mL-1;; ASSAY_TEST Inhibition of Bacterial Growth; detection method Absorption (OD600); MEDIA CAMHB; plate type 384well; NBS; CORNING #3640; time 18 hr
[2] = test system: Escherichia coli; conditions: Concentration 32 ug.mL-1;; ASSAY_TEST Inhibition of Bacterial Growth; detection method Absorption (OD600); MEDIA CAMHB; plate type 384well; NBS; CORNING #3640; time 18 hr

SMILES	Inhibition [1] [%]	Inhibition [2] [%]
COc1ccccc1CNC(=O)Cn1nc2c(N3CCSCC3)nccn2c1=O	5.62	-5.9
Cc1ccc(N(CC(=O)OC(C)(C)C)S(=O)(=O)c2ccc3nnc(C)n3c2)cc1	2.37	-3.61
COc1ccc(-c2cc3c4nn(CC(=O)Nc5ccc(C)cc5)c(=O)n4ccn3n2)cc1	-0.62	1.25
Cc1ccccc1CSc1nnc2c(=O)n(-c3ccc(F)cc3)ccn12	16.33	-5.51
NC(=O)CSc1nnc2c(=O)n(-c3ccc(F)cc3)ccn12	22.03	3.06
COc1ccc(NC(=O)Cn2nc3ccc(SC4CCCCC4)nn3c2=O)c(OC)c1	7.02	-7.62
Cc1ccc(NC(=O)Cn2nc3ccc(SCc4ccc(Cl)cc4)nn3c2=O)cc1C	4.09	-6.92
CCc1ccccc1Sc1nccn2c(=O)n(CC(=O)N3CCN(c4ccccc4F)CC3)nc12	-3.66	-8.54
O=C(CSc1nc2ccccc2n2cnnc12)Nc1cccc(Br)c1	-6.77	-14.46
O=C(CCc1nnc2c3cc(-c4ccc(F)cc4)nn3ccn12)NCc1ccccc1Cl	-0.61	-10.24
O=C(Cn1nc2c(=O)n(-c3ccc(Br)cc3)ccn2c1=O)Nc1cc(F)ccc1F	4.89	0.34
Cc1ccc(-n2ccn3c(SCC#N)nnc3c2=O)cc1C	11.84	-4.03
Cc1nnc2ccc(S(=O)(=O)N(Cc3cc(F)cc(F)c3)c3ccccc3)cn12	12.61	-1.77
CCOc1ccc(-n2ccn3c(=O)n(CC(=O)Nc4ccc(Br)cc4)nc3c2=O)cc1	-12.91	-1.87
CCCn1c(=O)c2sccc2n2c(=O)n(CC(=O)c3cc(C)ccc3C)nc12	7.83	0.58
CCOc1ccc(-n2ccn3c(SCC(=O)Nc4ccc(C)cc4)nnc3c2=O)cc1	15.66	2.17
Cc1nnc2c(SCC(=O)Nc3ccc4c(c3)OCCO4)nc3ccccc3n12	5.53	3.38

SMILES	Inhibition [1] [%]	Inhibition [2] [%]
COc1cc(OC)c(NC(=O)Cn2nc3c(SC4CCCCC4)nccn3c2=O)cc1Cl	7.52	-4.1
Cc1ccc(CN(c2ccc3c(c2)OCO3)S(=O)(=O)c2ccc3nnc(C)n3c2)cc1	-0.98	-3.16
COc1ccc(NC(=O)Cn2nc3c4cc(-c5ccc(C)c(C)c5)nn4ccn3c2=O)c(OC)c1	-8.81	-14.02
COc1ccc(NC(=O)Cn2nc3ccc(SC4CCCCC4)nn3c2=O)cc1OC	3.6	-2.79
COc1ccc(NC(=O)c2ccc3nn(CC(=O)Nc4ccc(C)c(F)c4)c(=O)n3c2)cc1	8.14	-7.69
Cc1ccc(NC(=O)Cn2nc3c(N4CCOCC4)nccn3c2=O)cc1Cl	10.97	1.83
CCOC(=O)c1ccc(NC(=O)Cn2nc3ccc(-c4ccc(Cl)cc4)nn3c2=O)cc1	7.47	-1.44
O=c1n(Cc2cccc(Br)c2)nc2ccc(-c3ccccc3)nn12	4.53	-3.48
CCOC(=O)c1ccc(NC(=O)Cn2nc3ccc(C(=O)Nc4cccc(C)c4)cn3c2=O)cc1	1.34	-4.77
O=C(Cn1nc2c(N3CCOCC3)nccn2c1=O)NCc1cc(F)cc(F)c1	7.03	-4.76
CC(C)c1ccc(N(Cc2ccccc2F)S(=O)(=O)c2cccn3cnnc23)cc1	2.39	-0.79
Cc1ccc(NC(=O)Cn2nc3ccc(SC4CCCCC4)nn3c2=O)cc1	-13.21	-13.34
O=c1c2sccc2n2c(=O)n(Cc3cccc(Cl)c3)nc2n1CCc1ccccc1	10.13	1.01
COc1cccc(Oc2nccn3c(=O)n(CC(=O)NCc4cccs4)nc23)c1	7.35	-2.75
CCCc1nnc2c(=O)n(CC(=O)Nc3ccc(Br)cc3)c3ccccc3n12	11.05	2.53
CCCc1ccc(S(=O)(=O)Nc2ccc3nncn3n2)cc1	16.11	2.74

Reference: ChEMBL document CHEMBL4513146, “CO-ADD screening of Karazin Kharkiv National University (Ukraine) compounds”
